This note sets out measurements from the antibiotic and cytotoxicity screens of Wong et al. (2023).

The campaign covered roughly 39,000 compounds. About 1,500 (3.8%) were called active. Many of the other results were omitted from the sample, so actives are more common in it than they were.

This test has as its system HSkMC (human skeletal muscle cells). Put plainly: cytotoxicity call (relative viability < 0.9). The note with it: 10 µM.
In the case of `COc1ccc([Si](C)(C)[C@@H]2[C@@H](CC(=O)N3Cc4ccccc4C[C@H]3CO)O[C@]3(C(=O)N(Cc4ccc(N5CCC5=O)cc4)c4ccccc43)[C@H]2C)cc1`, the cytotoxicity call is “inactive”.
With `O=C1O[C@H](c2ccccc2)[C@H](c2ccccc2)N2[C@H]1[C@@H](C(=O)NC[C@@H](O)c1ccccc1)[C@]1(C(=O)Nc3ccc(C#CC4(O)CCCCCC4)cc31)[C@H]2c1ccccc1OCCO` the entry was “inactive”; with `C[C@@H]1CN([C@@H](C)CO)C(=O)Cc2cc(NS(=O)(=O)c3ccccc3)ccc2O[C@@H]1CN(C)Cc1ccncc1`, “inactive”.
With `O=c1cc(-c2ccccc2)[nH]c(=O)[nH]1` the entry was “inactive”.
With `Cc1noc(C)c1NC(=O)Nc1cccc2c1O[C@@H](CN(C)C(=O)Nc1cccc3ccccc13)[C@@H](C)CN([C@@H](C)CO)C2=O`, the cytotoxicity call is “inactive”.
Take `COc1ccc(NC(=O)Nc2ccc3c(c2)CC(=O)N([C@H](C)CO)C[C@H](C)[C@H](CN(C)Cc2ccc(Cl)c(Cl)c2)O3)cc1`: the cytotoxicity call was “inactive”.
With `Cc1ccc2c(c1)/C(=C/c1ccncc1)c1cc3ccccc3nc1-2` the entry was “inactive”; with `C[C@H](CO)N1C[C@H](C)[C@H](CN(C)Cc2ccc(O)cc2)OCc2ccccc2-c2c(n(C)c3ccccc23)C1=O`, “inactive”; with `C[C@@H]1CCCCO[C@@H](CN(C)C(=O)NC2CCCCC2)[C@@H](C)CN([C@H](C)CO)C(=O)c2cc(NC(=O)Nc3ccc(C(F)(F)F)cc3)ccc2O1`, “active”.
With `C[C@H]1CN([C@@H](C)CO)C(=O)Cc2cc(NS(C)(=O)=O)ccc2O[C@@H]1CN(C)Cc1ccc(C(F)(F)F)cc1` the entry was “inactive”; with `Cc1ccc(S(=O)(=O)N(C)C[C@@H]2OCCCC[C@H](C)Oc3ccc(NC(=O)CCCCCC(=O)Nc4ccccc4N)cc3C(=O)N([C@H](C)CO)C[C@@H]2C)cc1`, “inactive”; with `C[C@@H]1CN([C@H](C)CO)C(=O)c2cc(NC(=O)CCCCCC(=O)Nc3ccccc3N)ccc2O[C@H]1CN(C)Cc1ccc(-c2ccccc2)cc1`, “active”.
With `COc1ccc(S(=O)(=O)Nc2ccc3c(c2)CC(=O)N([C@H](C)CO)C[C@@H](C)[C@@H](CN(C)Cc2ccc(Cl)c(Cl)c2)O3)cc1` the entry was “active”.
On to `C=CCC[C@@H](Cc1ccc(F)cc1)C(=O)OC[C@@H](NC(=O)[C@@H](CC=C)CC(=O)N(CCO)Cc1ccccc1)c1ccccc1`, for which the cytotoxicity call was “active”.
With `C[C@@H]1CN([C@H](C)CO)C(=O)c2cccc(NC(=O)C3CCOCC3)c2O[C@@H]1CN(C)C(=O)NC1CCCCC1` the entry was “inactive”.
With `CCCCCCCCNC(C)C(O)c1ccc(SC(C)C)cc1` (centres undefined) the entry was “active”.
`CCOC(=O)c1c(CN2CCN(c3ccccc3)CC2)n(-c2ccccc2)c2cc(Br)c(O)cc12`: the cytotoxicity call was “active”.
With `C[C@H]1CN([C@@H](C)CO)C(=O)c2c(c3ccccc3n2C)-c2ccccc2CO[C@H]1CN(C)C(=O)c1ccc(F)cc1` the entry was “inactive”; with `C[C@@H]1CCCCO[C@H](CN(C)C(=O)c2ccccc2)[C@H](C)CN([C@@H](C)CO)C(=O)c2cc(NC(=O)CCCCCC(=O)Nc3ccccc3N)ccc2O1`, “inactive”.
With `CN(C)Cc1cn(CC[C@@H]2CC[C@H](N)[C@H](CO)O2)nn1` the entry was “inactive”; with `COc1ccc2c3c(n(c2c1)C)[C@H](CO)N(C[C@]13CCN(CC1)C(=O)CN(C)C)S(=O)(=O)C`, “inactive”.
With `C[C@@H]1CCCCO[C@@H](CN(C)C(=O)Nc2ccccc2)[C@@H](C)CN([C@H](C)CO)C(=O)c2cc(NC(=O)Nc3ccc4c(c3)OCO4)ccc2O1` the entry was “inactive”.
